Values joined by “and” are separate entries in the source; they are usually repeats but may differ in a detail not shown here. Equal entries are not always repeated. Inconclusive results are not listed. Active and inactive are the calls of the source.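 The calls were made as follows, unless noted: active = normalized viability below 100% at a tested concentration; inactive = the rest.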
What was measured:
[1] = growth inhibition of DIPG glioma cells, dose response, cell-based, SU-DIPG-XVII, MIPE5.0, CellTiter-Glo, qHTS (AID 1347060; cut-off not given, nearly all actives have AC50 up to about 26 µM;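 as to AC50: cells exposed to compound for 48 hours before viability readout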); settings: SU-DIPG-XVII viability, CellTiter-Glo ATP luminescence
[2] = growth inhibition of DIPG glioma cells, dose response, cell-based, JHH-DIPG-1, MIPE4.0, CellTiter-Glo, qHTS (AID 1347062; cut-off not given, nearly all actives have AC50 up to about 27 µM;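 as to AC50: cells exposed to compound for two days before readout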); settings: JHH-DIPG-1 viability, CellTiter-Glo ATP luminescence
[3] = growth inhibition of DIPG glioma cells, dose response, cell-based, SU-DIPG-IV, MIPE4.0, CellTiter-Glo, qHTS (AID 1347063; cut-off not given, nearly all actives have AC50 up to about 30 µM;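 also: compound exposure lasted 48 hours before the viability readout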); settings: SU-DIPG-IV viability, CellTiter-Glo ATP luminescence
[4] = growth inhibition of DIPG glioma cells, dose response, cell-based, SU-DIPG-XIII, MIPE5.0, CellTiter-Glo, qHTS (AID 1347064; cut-off not given, nearly all actives have AC50 up to about 23 µM;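 as to AC50: cells exposed to compound for 48 hours before the viability read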); settings: SU-DIPG-XIII viability, CellTiter-Glo ATP luminescence
[5] = SU-DIPG-XXV glioma cell viability, MIPE5.0 library, qHTS (AID 1347068; cut-off not given, nearly all actives have IC50 up to about 30 µM;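 as to IC50: cells exposed to compound for 48 hours before viability readout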)
[6] = sensitizers of A549 cells to miR-34 induction, primary screen, imaging, A549 dox-inducible miR-34, nuclei and caspase counts (AID 1347080;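 active = compounds whose cell count with miR-34 switched on is under 0.7 times the count with it off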); settings: A549 miR-34 inducible, Hoechst nuclei count, 48 h
[7] = survival rescue of mitochondrial mutant cells in low glucose, primary screen, MELAS cybrids, Rieske KO mouse fibroblasts, CellTiter-Glo (AID 1508586;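 active = mean z-score across replicates of 1.96 or higher in either the MELAS or the Rieske mutant cell line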;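 also: z relative to plate mean and SD of compound and empty wells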)
[8] = viability loss in pontine glioma line – cell-based, SU-DIPG-XXV, MIPE5.0, CellTiter-Glo, qHTS, dose response (AID 1347065; cut-off not given, nearly all actives have AC50 up to about 26 µM;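 also: cells exposed to compound for 48 hours before ATP readout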); settings: CellTiter-Glo ATP luminescence
[9] = JHH-DIPG-1 glioma cell viability, MIPE5.0 library, CellTiter-Glo luminescence, qHTS (AID 1347067; cut-off not given, nearly all actives have AC50 up to about 26 µM;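 also: cells exposed to compound for 48 hours before readout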); settings: JHH-DIPG-1 glioma viability, CellTiter-Glo ATP luminescence
[10] = ovarian cancer cell viability with rucaparib, profiling panel, oncology-focused library, rucaparib conditional (AID 1508598); settings: patient-derived ovarian cancer cells, CellTiter-Glo viability, 144 h, stronger effect = lower value
[11] = SU-DIPG-VI glioma cell viability, MIPE4.0 library, CellTiter-Glo luminescence, qHTS (AID 1347066; cut-off not given, nearly all actives have AC50 up to about 30 µM;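 also: cells exposed to compound for 48 hours before readout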); settings: CellTiter-Glo ATP luminescence
[12] = modifiers of HSF1 nuclear foci, imaging, Selleck Cancer Library (AID 1347162; in the data active = plate-normalised HSF1 focus index below about 0.46); settings: human cells, at 10 µM; SSMD: measured here: HSF1 foci SSMD mean; cell count: measured here: cell number; plate-normalised HSF1 focus index: stronger effect = lower value
[13] = stronger effect = lower value, cell number ratio, induced over uninduced
[14] = measured here: relative caspase fold change +Dox/-Dox
[15] = measured here: total cells with miR-34 induction, stronger effect = lower value
[16] = measured here: total cells without miR-34 induction
[17] = MELAS cybrid survival, CellTiter-Glo 48 h, stronger effect = higher value
[18] = Rieske KO mouse fibroblast survival, CellTiter-Glo 72 h

CC1(C)Cc2c(-c3ccccc3)c(-c3ccc(Cl)cc3)c(CC(=O)O)n2C1
AC50 [1]: 26.3 µM (active)
outcome [2]: inactive
AC50 [3]: 18.7 µM (active)
outcome [4]: inactive
outcome [5]: inactive
fold change [6, 13]: 0.932 (inactive)
fold change [6, 14]: 1.58
cell count [6, 15]: 5140
cell count [6, 16]: 5520
z-score [7, 17]: -0.384 (inactive)
z-score [7, 18]: 1.11

CCN1CCN(c2ccc(Nc3cc(N(C)C(=O)Nc4c(Cl)c(OC)cc(OC)c4Cl)ncn3)cc2)CC1
AC50 [1]: 0.235 µM (active)
AC50 [2]: 23.5 µM (active)
AC50 [3]: 33.2 µM (active)
AC50 [4]: 0.332 µM (active)
AC50 [8]: 0.209 µM (active)
AC50 [9]: 8.33 µM (active)

COc1cc2nccc(Oc3ccc(NC(=O)C4(C(=O)Nc5ccc(F)cc5)CC4)cc3)c2cc1OC
AC50 [1]: 13.2 µM (active)
AC50 [2]: 2.35 µM (active)
AC50 [3]: 4.69 µM (active)
AC50 [4]: 16.6 µM (active)
AC50 [8]: 7.42 µM (active)
AC50 [9]: 11.8 µM (active)
IC50 [5]: 8.33 µM (active)
fold change [6, 13]: 1.18 (inactive) and 1.06 (inactive)
fold change [6, 14]: 0.894 and 0.677
cell count [6, 15]: 1810 and 3700
cell count [6, 16]: 1540 and 3490
z-score [7, 17]: -0.475 (inactive) and -0.436 (inactive)
z-score [7, 18]: 1.25 and 1.04
viability ([10]; at 0.000305 µM, OCI-C5x cells, with rucaparib 10 µM, 100% = cells with rucaparib alone): 114% (inactive)
viability ([10]; at 0.000305 µM, OCI-C5x cells, without rucaparib): 126% (inactive)
viability ([10]; at 0.000305 µM, OCI-P5x cells, with rucaparib 20 µM, 100% = cells with rucaparib alone): 85.5% (active)
viability ([10]; at 0.000305 µM, OCI-P5x cells, without rucaparib): 68.9% (active)
viability ([10]; at 0.00122 µM, OCI-C5x cells, with rucaparib 10 µM, 100% = cells with rucaparib alone): 115% (inactive)
viability ([10]; at 0.00122 µM, OCI-C5x cells, without rucaparib): 119% (inactive)
viability ([10]; at 0.00122 µM, OCI-P5x cells, with rucaparib 20 µM, 100% = cells with rucaparib alone): 59.2% (active)
viability ([10]; at 0.00122 µM, OCI-P5x cells, without rucaparib): 22.8% (active)
viability ([10]; at 0.00488 µM, OCI-C5x cells, with rucaparib 10 µM, 100% = cells with rucaparib alone): 110% (inactive)
viability ([10]; at 0.00488 µM, OCI-C5x cells, without rucaparib): 114% (inactive)
viability ([10]; at 0.00488 µM, OCI-P5x cells, with rucaparib 20 µM, 100% = cells with rucaparib alone): 94.7% (active)
viability ([10]; at 0.00488 µM, OCI-P5x cells, without rucaparib): 99.9% (active)
viability ([10]; at 0.0195 µM, OCI-C5x cells, with rucaparib 10 µM, 100% = cells with rucaparib alone): 118% (inactive)
viability ([10]; at 0.0195 µM, OCI-C5x cells, without rucaparib): 122% (inactive)
viability ([10]; at 0.0195 µM, OCI-P5x cells, with rucaparib 20 µM, 100% = cells with rucaparib alone): 94.3% (active)
viability ([10]; at 0.0195 µM, OCI-P5x cells, without rucaparib): 101% (inactive)
viability ([10]; at 0.0781 µM, OCI-C5x cells, with rucaparib 10 µM, 100% = cells with rucaparib alone): 127% (inactive)
viability ([10]; at 0.0781 µM, OCI-C5x cells, without rucaparib): 115% (inactive)
viability ([10]; at 0.0781 µM, OCI-P5x cells, with rucaparib 20 µM, 100% = cells with rucaparib alone): 93.1% (active)
viability ([10]; at 0.0781 µM, OCI-P5x cells, without rucaparib): 101% (inactive)
viability ([10]; at 0.313 µM, OCI-C5x cells, with rucaparib 10 µM, 100% = cells with rucaparib alone): 130% (inactive)
viability ([10]; at 0.313 µM, OCI-C5x cells, without rucaparib): 129% (inactive)
viability ([10]; at 0.313 µM, OCI-P5x cells, with rucaparib 20 µM, 100% = cells with rucaparib alone): 87.8% (active)
viability ([10]; at 0.313 µM, OCI-P5x cells, without rucaparib): 94.8% (active)
viability ([10]; at 1.25 µM, OCI-C5x cells, with rucaparib 10 µM, 100% = cells with rucaparib alone): 147% (inactive)
viability ([10]; at 1.25 µM, OCI-C5x cells, without rucaparib): 133% (inactive)
viability ([10]; at 1.25 µM, OCI-P5x cells, with rucaparib 20 µM, 100% = cells with rucaparib alone): 84.5% (active)
viability ([10]; at 1.25 µM, OCI-P5x cells, without rucaparib): 91.5% (active)
viability ([10]; at 5 µM, OCI-C5x cells, with rucaparib 10 µM, 100% = cells with rucaparib alone): 146% (inactive)
viability ([10]; at 5 µM, OCI-C5x cells, without rucaparib): 133% (inactive)
viability ([10]; at 5 µM, OCI-P5x cells, with rucaparib 20 µM, 100% = cells with rucaparib alone): 74.7% (active)
viability ([10]; at 5 µM, OCI-P5x cells, without rucaparib): 85.4% (active)

Cc1c(CCOc2ccc(C(=O)O)cc2)c2cc(Cl)ccc2n1C(c1ccccc1)c1ccccc1
outcome [1]: inactive
outcome [2]: inactive
outcome [3]: inactive
outcome [4]: inactive
outcome [8]: inactive
outcome [11]: inactive
outcome [9]: inactive
outcome [5]: inactive
SSMD [12]: 2.36
cell count [12]: 6680
plate-normalised HSF1 focus index [12]: 1.14 (inactive)

CC(C)=CC[C@@H](O)C1=CC(=O)c2c(O)ccc(O)c2C1=O
AC50 [1]: 20.9 µM (active)
AC50 [2]: 0.526 µM (active)
AC50 [3]: 2.96 µM (active)
AC50 [4]: 11.8 µM (active)
AC50 [8]: 10.5 µM (active)
AC50 [11]: 2.96 µM (active)
fold change [6, 13]: 1.09 (inactive) and 1.03 (inactive)
fold change [6, 14]: 1.1 and 1.06
cell count [6, 15]: 2290 and 4460
cell count [6, 16]: 2110 and 4340
z-score [7, 17]: -1.24 (inactive)
z-score [7, 18]: 1.65

Source: PubChem BioAssay
